Experimental findings from PubChem BioAssay (Tox21) are described below.

Each structure is given as a SMILES string. Several values for one entry are separate records, joined by “and”; a condition that tells them apart may be missing. Equal values may be shown once. Inconclusive results are not listed. A call without a number means that no potency is given here. More than one record can exist for a structure, and the calls need not agree. Activity calls are given as the source filed them. Calls come from the whole dose curve; as a rule, active = well fitted activation curve with a large enough effect in the repeat runs; inconclusive = weak or mixed curves; inactive = flat fitted curve, though single readings scatter. Starred links: 1 amine or outer side, 2 acyl side, 3 side chain; linkers in the order of their positions; H or OH if unused. Positions of bridges follow the written chain, without caps; N, C: chain ends. Non-standard residues stand in square brackets, D forms with d. Residues, ends and D or L forms follow the SMILES beside them. Chains are numbered I, II in the order given. Actinocin(9to1) = Cc1c2oc3c(C)ccc(C(=O)[*:1])c3nc-2c(C(=O)[*:2])c(N)c1=O; NMeV = CN[C@H](C(=O)O)C(C)C; Sar = CNCC(=O)O
Potency is the fitted concentration of half-maximal effect.

The nature of the assay: A CellTox Green Cytotoxicity Assay to monitor cytotoxicity in HEK293 cells - 32 hour (AID 1224881). Note: nearly all actives have a fitted effect of over 40% in size. To be noted: CellTox Green fluorescence; series mostly up to 76.8 µM. Put shortly:
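HEK293 cells, 600/well, were preincubated 5 hours and then exposed to compounds at 37 C for up to 40 hours. A cell-impermeant cyanine dye staining dead-cell DNA was read by fluorescence at 0, 8, 16, 24, 32 and 40 h time points.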
Consider `CC(C)(C)NCC(O)c1cc(O)cc(O)c1` (configuration not stated), for which the Potency result is “inactive”. For `Cc1c2oc3c(C)ccc(C(=O)N[C@@H]4C(=O)N[C@H](C(C)C)C(=O)N5CCC[C@H]5C(=O)N(C)CC(=O)N(C)[C@@H](C(C)C)C(=O)O[C@@H]4C)c3nc-2c(C(=O)N[C@@H]2C(=O)N[C@H](C(C)C)C(=O)N3CCC[C@H]3C(=O)N(C)CC(=O)N(C)[C@@H](C(C)C)C(=O)O[C@@H]2C)c(N)c1=O` (I: T[dV]P[Sar][NMeV] / II: T[dV]P[Sar][NMeV]; ester I:1-I:C, II:1-II:C; linker I:N-II:N via Actinocin(9to1)) the value was “inactive”; for `C#CC(C)(CC)OC(=O)c1ccccc1C(=O)O` (configuration not stated), “inactive”; for `CC(C)(C)NCC(O)COc1ccccc1OCC1CCCO1` (configuration not stated), “inactive”. For `COc1ccc(Cc2cnc(N)nc2N)cc1OC` the value was “inactive”; for `C=CS(=O)(=O)O`, “inactive”; for `CC(=O)C1=C(C)[C@@H]2C[C@@]3(C1)[C@H](C)CC[C@H]3C2(C)C`, 36.2 µM (active) and inactive. For `O=S(=O)(O)c1ccc2nc(-c3ccccc3)[nH]c2c1`, the Potency result was “inactive”.

In the case of `Cc1scc2c1N(C(=O)CN1CCN(C)CC1)c1ccccc1NC2=O`, the Potency entry is “inactive”. The same measure for `COC(c1ccccc1)(c1ccccc1)[C@H](Oc1nc(C)cc(C)n1)C(=O)O`: “inactive”. For `OCCN1CCNCC1` the value was “inactive”; for `C1COC(NC(C2CC2)C2CC2)=N1`, “inactive”; for `Cc1cc(OCCOCC[N+](C)(C)Cc2ccccc2)ccc1C(C)(C)CC(C)(C)C`, 21.7 µM (active) and 23.9 µM (active). `CC(=O)CC(=O)Nc1ccc2[nH]c(=O)[nH]c2c1`: the Potency result is “inactive”. Turning to `CCN(CC)C(=O)Nc1ccc(OCC(O)CNC(C)(C)C)c(C(C)=O)c1` (configuration not stated), the Potency entry was “inactive”. As for `CCCOC(=O)c1cc(O)c(O)c(O)c1`, the Potency entry was “inactive”. Turning to `CN1C(=O)c2ccc([N+](=O)[O-])cc2C1=O`, the Potency entry is “inactive”. Consider `CC(C)(C)c1ccccc1`, for which the Potency entry was “inactive”. For `Nc1nc2ccccc2[nH]1` the value was “inactive”. Take `c1ccc2c(c1)CCCC2C1=NCCN1` (configuration not stated): the Potency result is “inactive”. For `O=C(Cl)c1cccc(C(=O)Cl)c1`, the Potency result was “inactive”. For the compound `CCc1cc(C(C)(C)C)c(O)c(C(C)(C)C)c1`, the Potency is 21.9 µM (active).

Take `CC[C@@H](N)CO`: the Potency entry was “inactive”.

On to `Cc1ccc(-c2cc(C(F)(F)F)nn2-c2ccc(S(N)(=O)=O)cc2)cc1`, for which the Potency was 49 µM (active) and inactive. On to `CCCCCCCCCCCCCC[P+](CCCC)(CCCC)CCCC`, for which the Potency was 12.2 µM (active) and 17.4 µM (active). On to `CCC(CO)(CO)COCC(CC)(CO)CO`, for which the Potency result is “inactive”. `Nc1cc(S(=O)(=O)O)cc2cc(S(=O)(=O)O)cc(O)c12`: the Potency result was “inactive”. On to `O=C(O)Cn1cnnn1`, for which the Potency result is “inactive”. The same measure for `Oc1ccc(Cl)cc1Cc1cc(Cl)ccc1O`: “inactive”; for `c1cnc2cc3c(cc2n1)C1CNCC3C1`: “inactive”. On to `C=C(C)C(=O)O`, for which the Potency result is “inactive”. For `CCN(CC)CCOc1ccc(/C(=C(\Cl)c2ccccc2)c2ccccc2)cc1`, the Potency was 28.1 µM (active) and 23.9 µM (active). For `NCCCCCC(=O)O` the value was “inactive”; for `CC(C)CCOC(=O)c1ccc(N(C)C)cc1`, “inactive”; for `CCN(CC)c1ccc2c(C)cc(=O)oc2c1`, “inactive”. In the case of `CCCNC(C)C(=O)Nc1ccccc1C` (configuration not stated), the Potency result is “inactive”. Turning to `CCOC(=O)C(C)C(C)=O` (configuration not stated), the Potency entry was “inactive”.
